Test [1] in a line: qHTS assay to test for compound auto fluorescence at 535 nm (green) in HEK293 cells (AID 720680). A general note: Quantitative high-throughput screening tests each substance at several concentrations.
The nature of test [2]: qHTS assay to test for compound auto fluorescence at 460 nm (blue) in HEK293 cell free culture (AID 720681). A digest of the protocol:
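Compounds were added to cell-free DMEM with 10% FBS and fluorescence read directly. The blue channel used 405 nm excitation and 460 nm emission, with triamterene as the reference fluorophore.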

Test [3] in a line: qHTS assay to test for compound auto fluorescence at 535 nm (green) in HEK293 cell free culture (AID 720682). The essentials:
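Each library compound, or DMSO control, is added by pintool to medium alone, comprising DMEM and 10% FBS. Emission at 535 nm following 485 nm excitation is quantified against fluorescein.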

Test [4] is described as follows: qHTS assay to test for compound auto fluorescence at 590 nm (red) in HEK293 cell free culture (AID 720683). A digest of the protocol: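 Cell-free wells of DMEM with 10% FBS received compound, and intrinsic fluorescence was read at excitation/emission 540/590 nm. Values expressed as equivalence to Rose Bengal sodium.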
Test [5] in a line: qHTS assay to test for compound auto fluorescence at 590 nm (red) in HepG2 cell free culture (AID 720684). A digest of the protocol: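 Compounds are added to culture medium (MEM, 10% FBS) lacking cells, then fluorescence is read at excitation 540 nm, emission 590 nm, with Rose Bengal sodium as the equivalency standard.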
Test [6] can be described thus: qHTS assay to test for compound auto fluorescence at 460 nm (blue) in HepG2 cell free culture (AID 720685). The essentials: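 Compound (23 nL) or DMSO pinned into cell-free MEM with 10% FBS; blue fluorescence read at 405/460 nm excitation/emission, expressed as auto-fluorescence equivalency to triamterene.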
A short description of test [7]: qHTS assay to test for compound auto fluorescence at 535 nm (green) in HepG2 cell free culture (AID 720686).
Test [8] is described as follows: qHTS assay to test for compound auto fluorescence at 460 nm (blue) in HepG2 cells (AID 720687). The essentials:
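HepG2 cells in MEM with 10% FBS, attached overnight at 37 C, were exposed to compound or DMSO for 1 hr at 37 C, 5% CO2. Blue fluorescence was read at 405/460 nm, with triamterene as reference fluorophore.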

Test [9] is described as follows: qHTS assay to identify small molecule antagonists of the glucocorticoid receptor (GR) signaling pathway - cell viability counter screen (AID 720693). Further: nearly all actives have a fitted effect of over 55% in size. Further: potency means the concentration at half of the fitted maximal effect.
The nature of test [10]: qHTS assay for identifying genotoxic compounds that show differential cytotoxicity against isogenic chicken DT40 cell lines with known DNA damage response pathways - wild type cell line (AID 743012). Further: nearly all actives have a fitted effect of over 60% in size. Further: potency means the concentration at half of the fitted maximal effect. A digest of the protocol: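 Wild-type DT40 cells (300/well) exposed to compounds for 40 hours at 37 C/5% CO2. Viability read by CellTiter-Glo luminescence after 30 min at room temperature.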

Test [11] can be described thus: qHTS assay for identifying genotoxic compounds that show differential cytotoxicity against isogenic chicken DT40 cell lines with known DNA damage response pathways - Rev3 mutant cell line (AID 743014). Further: nearly all actives have a fitted effect of over 55% in size. Further: potency means the concentration at half of the fitted maximal effect.
The nature of test [12]: qHTS assay for identifying genotoxic compounds that show differential cytotoxicity against isogenic chicken DT40 cell lines with known DNA damage response pathways - Rad54/Ku70 mutant cell line (AID 743015). Further: nearly all actives have a fitted effect of over 60% in size. Further: potency means the concentration at half of the fitted maximal effect.
A short description of test [13]: qHTS assay to identify small molecule antagonists of the androgen receptor (AR) signaling pathway - cell viability counter screen (AID 743033; further: nearly all actives have a fitted effect of over 45% in size).
Test [14] in a line: qHTS assay to identify small molecule antagonists of the androgen receptor (AR) signaling pathway using the MDA cell line - cell viability counter screen (AID 743041; further: nearly all actives have a fitted effect of over 45% in size; further: potency means the concentration at half of the fitted maximal effect). The essentials: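 Same-well cytotoxicity was assessed by CellTiter-Fluor in MDA-kb2 AR-luc cells after 16 h of compound treatment under R1881 agonism.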
The target in test [15] is Androgen receptor (Homo sapiens) (UniProt P10275). Briefly: qHTS assay to identify small molecule agonists of the androgen receptor (AR) signaling pathway (AID 743036; active means well fitted activation curve with a large enough effect in the signal ratio in the repeat runs, with a control signal flat, not every such curve was filed as active; the % refers to the signal ratio). A digest of the protocol: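 Following a 4 h settling period, AR-UAS-bla HEK293 cells were dosed with compounds for 16 h at 37C. A 2 h room-temperature incubation with LiveBLAzer B/G FRET substrate preceded the fluorescence measurement.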

The target is the same in test [16]. Briefly: qHTS assay to identify small molecule agonists of the androgen receptor (AR) signaling pathway using the MDA cell line (AID 743040; further: nearly all actives have a fitted effect of over 20% in size). The essentials: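 Human breast carcinoma MDA-kb2 reporter cells (MMTV-luc, AR/GR elements) were treated for 16 h at 37C in 0% CO2 following a 5 h settling period. Signal was quantified by ONE-Glo luminescence.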
For test [17] the target is unchanged. The experiment in a line: qHTS assay to identify small molecule antagonists of the androgen receptor (AR) signaling pathway using the MDA cell line (AID 743042; further: nearly all actives have a fitted effect of over 55% in size). The essentials:
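MDA-kb2 breast carcinoma cells carrying MMTV-luciferase (AR/GR responsive) were co-treated with compounds and the agonist R1881 for 16 h at 37C. Inhibition read as ONE-Glo luminescence; CellTiter-Fluor fluorescence measured in parallel for cytotoxicity.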

Results filed as inconclusive are left out. Activity calls are given as the source filed them. Unless noted, the call rests on the fitted dose curve; in most records, active means well fitted curve in the direction sought with a large enough effect in the repeat runs; inconclusive means weak or mixed curves; inactive means no such curve, though single readings can be large; an effect the other way counts as inactive or inconclusive. Non-standard residues stand in square brackets, D forms with d. Residues, ends and D or L forms follow the SMILES beside them. pGlu = O=C1CC[C@@H](C(=O)O)N1

Among the data in PubChem BioAssay (Tox21) are Potency and outcome values, retold here.

Chain of Androgen receptor (Homo sapiens) (P10275 whole entry, looked up): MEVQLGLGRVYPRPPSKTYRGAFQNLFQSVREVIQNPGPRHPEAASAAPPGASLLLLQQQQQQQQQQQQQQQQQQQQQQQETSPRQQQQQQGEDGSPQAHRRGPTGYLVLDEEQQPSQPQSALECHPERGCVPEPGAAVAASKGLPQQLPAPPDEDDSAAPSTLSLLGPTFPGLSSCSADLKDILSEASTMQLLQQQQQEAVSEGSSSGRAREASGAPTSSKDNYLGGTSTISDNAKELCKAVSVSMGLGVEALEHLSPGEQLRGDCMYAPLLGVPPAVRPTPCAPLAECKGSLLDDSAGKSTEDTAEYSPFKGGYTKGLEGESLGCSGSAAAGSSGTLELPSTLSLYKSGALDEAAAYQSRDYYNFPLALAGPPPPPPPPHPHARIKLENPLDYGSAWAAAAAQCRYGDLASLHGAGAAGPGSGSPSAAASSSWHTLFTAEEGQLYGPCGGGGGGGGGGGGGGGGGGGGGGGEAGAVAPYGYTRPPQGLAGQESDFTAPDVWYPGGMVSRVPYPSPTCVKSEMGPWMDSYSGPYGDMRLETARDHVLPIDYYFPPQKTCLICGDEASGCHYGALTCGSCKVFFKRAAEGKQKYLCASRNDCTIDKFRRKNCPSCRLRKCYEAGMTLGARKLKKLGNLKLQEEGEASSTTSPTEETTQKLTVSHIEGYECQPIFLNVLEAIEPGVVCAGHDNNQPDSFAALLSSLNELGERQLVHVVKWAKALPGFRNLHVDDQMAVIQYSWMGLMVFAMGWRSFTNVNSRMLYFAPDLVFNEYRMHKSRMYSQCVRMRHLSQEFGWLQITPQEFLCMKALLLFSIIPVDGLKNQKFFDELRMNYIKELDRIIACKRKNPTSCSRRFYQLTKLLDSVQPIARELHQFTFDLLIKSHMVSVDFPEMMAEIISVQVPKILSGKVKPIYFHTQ

With `CC[C@@H]1/C=C(\C)C[C@H](C)C[C@H](OC)[C@H]2O[C@@](O)(C(=O)C(=O)N3CCCC[C@H]3C(=O)O[C@H](/C(C)=C/[C@@H]3CC[C@@H](Cl)[C@H](OC)C3)[C@H](C)[C@@H](O)CC1=O)[C@H](C)C[C@@H]2OC`, the Potency result in test [1], in test [2], in test [3], in [4], in [5] and in [7] was “inactive” each time. Further, the Potency result in test [9], in test [10], in [11], in test [12], in test [13] and in [14] was “inactive” throughout. In addition, the result in test [6] and in [8] was inactive.

For `CC(C)(C)CC(=O)OCC(=O)[C@@]12OC(C)(C)O[C@@H]1C[C@H]1[C@@H]3CCC4=CC(=O)C=C[C@]4(C)[C@@]3(F)[C@@H](O)C[C@@]12C`, the Potency entry in [1], in test [2], in test [3], in test [4], in test [5] and in test [7] was “inactive” in each case. The Potency result in [9], in test [10], in test [11], in [12], in test [13] and in test [14] was “inactive” in each case. The molecule was classed as inactive in [6] and in test [8].

On to `C=C1CC[C@H](O)CC1=C/C=C1\CCC[C@]2(C)[C@@H]([C@H](C)CC[C@@H](O)C(C)(C)O)CC[C@@H]12`, for which the Potency entry in test [1], in test [2], in test [3], in test [4], in test [5] and in [7] was “inactive” throughout. For the same molecule, the Potency result in test [13], in test [15], in test [16], in [14] and in test [17] was “inactive” each time. Further, the result in test [6] and in test [8] was inactive. For the same molecule, the results for the Potency in test [9], in [10] and in [12] were 21.3 µM (active), 7.5 µM (active) and 13.3 µM (active), respectively.

Turning to `C=C1CC[C@@H]2[C@](C)(CO)[C@H](O)CC[C@@]2(C)[C@@H]1C/C=C1/C(=O)OC[C@H]1O`, the Potency entry in test [1], in test [2], in test [3], in test [4], in [5] and in test [7] was “inactive” in each case. Besides, the Potency result in test [9], in [15] and in test [16] was “inactive” in each case. Also, the call in test [6] and in test [8] was inactive. For the same molecule, the Potency is 5.96 µM (active) in test [10], 8.41 µM (active) in test [11] and 5.96 µM (active) in [12].

In the case of `CN1[C@@H]2CCC[C@H]1CC(NC(=O)c1nn(C)c3ccccc13)C2` (stereo not given in full), the Potency result in test [1], in test [2], in test [3], in [4], in test [5] and in [7] was “inactive” each time. Also, the Potency result in [9], in test [10], in test [11], in [12], in test [13] and in test [14] was “inactive” in each case. Further, the result in test [6] and in test [8] was inactive.

As to `O=C(O)CO.[NH2-].[NH2-].[Pt+2]`, the Potency entry in test [1], in test [2], in [3], in test [4], in test [5] and in test [7] was “inactive” each time. Further, the Potency entry in test [9], in test [10], in [12], in test [13] and in test [14] was “inactive” throughout. The call in [6] and in test [8] was inactive.

On to `CC[C@H](C)[C@H](NC(=O)[C@H](Cc1ccccc1)NC(=O)[C@H](C)NC(=O)[C@H](CC(=O)O)NC(=O)[C@H](CCCCN)NC(=O)[C@H](CO)NC(=O)[C@@H]1CCCN1C(=O)[C@@H]1CCC(=O)N1)C(=O)NCC(=O)N[C@@H](CC(C)C)C(=O)N[C@@H](CCSC)C(N)=O` ([pGlu]PSKDAFIGLM-NH2), for which the Potency result in test [1], in test [2], in test [3], in test [4], in [5] and in test [7] was “inactive” throughout. The Potency result in test [9], in test [10], in test [11], in test [12], in [13] and in test [14] was “inactive” in each case. Moreover, the molecule was classed as inactive in test [6] and in test [8].

As for `O=[N+]([O-])c1ccc(Oc2ccc(N=C=S)cc2)cc1`, the Potency result in test [1], in test [2], in test [3], in [4], in test [5] and in test [7] was “inactive” in each case. Further, the Potency result in test [9] was “inactive”. Also, the result in [6] and in test [8] was inactive. Besides, the Potency in [10] is 13.3 µM (active); in [11] it was 23.7 µM (active); in test [12], 18.8 µM (active); in test [14] it was 26.6 µM (active).

For `CC(=O)O[C@H]1C[C@@H]2CC[C@@H]3[C@H](CC[C@@]4(C)[C@H]3C[C@H](N3CC[N+](C)(C)CC3)[C@@H]4OC(C)=O)[C@@]2(C)C[C@@H]1N1CC[N+](C)(C)CC1`, the Potency result in test [1], in [2], in test [3], in [4], in [5] and in test [7] was “inactive” in each case. In addition, the Potency entry in test [9], in test [10], in test [11], in test [12], in test [13] and in [14] was “inactive” in each case. Besides, the call in test [6] and in [8] was inactive.

In the case of `CCCCCCCCCCCCCCCC(=O)OC[C@@H](NC(=O)C(Cl)Cl)[C@H](O)c1ccc([N+](=O)[O-])cc1`, the Potency entry in [1], in test [2], in [3], in [4], in test [5] and in test [7] was “inactive” each time. Also, the Potency entry in test [9], in test [10], in test [12], in test [13] and in [14] was “inactive” throughout. In addition, the outcome in test [6] and in test [8] was inactive.

Take `C=CCOc1ccc(CC(=O)O)cc1Cl`: the Potency entry in test [1], in test [2], in [3], in test [4], in test [5] and in [7] was “inactive” throughout. Moreover, the Potency result in test [9], in test [10], in [11], in [12], in test [13] and in [14] was “inactive” each time. The call in [6] and in test [8] was inactive.

Regarding `CNC[C@@H]1CC[C@@H](N)[C@@H](O[C@H]2[C@H](O)[C@@H](O[C@H]3OC[C@](C)(O)[C@H](NC)[C@H]3O)[C@H](N)C[C@@H]2N)O1`, the Potency result in [1], in [2], in test [3], in test [4], in [5] and in [7] was “inactive” throughout. Besides, the Potency result in test [9], in [10], in test [11], in test [12], in test [13] and in test [14] was “inactive” throughout. Further, the result in [6] and in [8] was inactive.

Consider `C[C@H](N)C(=O)N[C@@H](C)P(=O)(O)O`, for which the Potency entry in test [1], in test [2], in [3], in [4], in [5] and in [7] was “inactive” throughout. Besides, the Potency entry in test [9], in test [10], in [11], in test [12], in test [13] and in test [14] was “inactive” in each case. Also, the molecule was classed as inactive in test [6] and in [8].

In the case of `O=C(O)[C@@H](O)[C@H](O)[C@H](O)[C@@H](O)C(=O)O` (tested in a mixture with another compound), the Potency entry in test [1], in test [2], in test [3], in test [4], in [5] and in [7] was “inactive” each time. Also, the Potency result in test [9], in [10], in test [11], in [12], in test [13] and in test [14] was “inactive” each time. For the same molecule, the call in test [6] and in test [8] was inactive.
